# This is one part of a sample in which the strongest signals are shown more often than they occur.
# Key:
# Assay in all cases: glycan array binding signal (z-score within array); higher = stronger binding
# Conditions in all cases: glycan notation: IUPAC condensed, linker removed
# [1] = test system: Gal(b1-4)GlcNAc(a1-6)Gal(b1-4)GlcNAc
# In short: (§1)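 Columns mapping to the same glycan were averaged after glycan names were converted to IUPAC-condensed notation. The data come from 3228 arrays in the Consortium for Functional Glycomics database, limited to those with an available protein sequence. Binding is reported as a within-array Z-score averaged across arrays of one protein sequence and across linkers.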
# [2] = test system: Gal(b1-4)GlcNAc(b1-2)Man(a1-3)[Man(a1-6)]Man(b1-4)GlcNAc(b1-4)GlcNAc
# In short: as §1
# [3] = test system: Gal(b1-4)GlcNAc(b1-2)Man(a1-3)Man(b1-4)GlcNAc(b1-4)GlcNAc
# In short: as §1
# [4] = test system: Gal(b1-4)GlcNAc(b1-2)Man(a1-3)[Gal(b1-4)GlcNAc(b1-2)Man(a1-6)]Man(b1-4)GlcNAc(b1-4)[Fuc(a1-6)]GlcNAc
# In short: as §1
# [5] = test system: Gal(b1-4)GlcNAc(b1-2)Man(a1-3)[GlcNAc(b1-2)Man(a1-6)]Man(b1-4)GlcNAc(b1-4)GlcNAc
# In short: as §1
# [6] = test system: Gal(b1-4)GlcNAc(b1-2)Man(a1-3)[Gal(b1-4)GlcNAc(b1-2)Man(a1-6)]Man(b1-4)GlcNAc(b1-4)GlcNAc
# In short: as §1
# [7] = test system: Gal(b1-4)GlcNAc(b1-2)Man(a1-6)[Man(a1-3)]Man(b1-4)GlcNAc(b1-4)GlcNAc
# In short: as §1
# [8] = test system: Gal(b1-4)GlcNAc(b1-2)Man(a1-6)Man(b1-4)GlcNAc(b1-4)GlcNAc
# In short: as §1
# [9] = test system: Gal(b1-4)GlcNAc(b1-2)Man(a1-6)[GlcNAc(b1-2)Man(a1-3)]Man(b1-4)GlcNAc(b1-4)GlcNAc
# In short: as §1
# [10] = test system: Gal(b1-4)GlcNAc(b1-2)[Gal(b1-4)GlcNAc(b1-6)]Man(a1-6)[Gal(b1-4)GlcNAc(b1-2)Man(a1-3)]Man(b1-4)GlcNAc(b1-4)[Fuc(a1-6)]GlcNAc
# In short: as §1
# [11] = test system: Gal(b1-4)GlcNAc(b1-2)[Gal(b1-4)GlcNAc(b1-6)]Man(a1-6)[GlcNAc(b1-4)][Gal(b1-4)GlcNAc(b1-2)[Gal(b1-4)GlcNAc(b1-4)]Man(a1-3)]Man(b1-4)GlcNAc(b1-4)[Fuc(a1-6)]GlcNAc
# In short: as §1
# [12] = test system: Gal(b1-4)GlcNAc(b1-3)Gal(b1-4)GlcNAc(b1-3)Gal(b1-4)GlcNAc(b1-2)[Gal(b1-4)GlcNAc(b1-3)Gal(b1-4)GlcNAc(b1-3)Gal(b1-4)GlcNAc(b1-6)]Man(a1-6)[Gal(b1-4)GlcNAc(b1-3)Gal(b1-4)GlcNAc(b1-3)Gal(b1-4)GlcNAc(b1-2)Man(a1-3)]Man(b1-4)GlcNAc(b1-4)[Fuc(a1-6)]GlcNAc
# In short: as §1
# Gal(b1-4)GlcNAc(b1-2)Man = test system: Gal(b1-4)GlcNAc(b1-2)Man
# In short: as §1
# [13] = test system: Gal(b1-4)GlcNAc(b1-2)[Gal(b1-4)GlcNAc(b1-6)]Man(a1-6)[Gal(b1-4)GlcNAc(b1-2)Man(a1-3)]Man(b1-4)GlcNAc(b1-4)GlcNAc
# In short: as §1
# [14] = test system: Gal(b1-4)GlcNAc(b1-3)Gal(b1-4)GlcNAc(b1-3)Gal(b1-4)GlcNAc(b1-2)Man(a1-3)[Gal(b1-4)GlcNAc(b1-3)Gal(b1-4)GlcNAc(b1-3)Gal(b1-4)GlcNAc(b1-2)Man(a1-6)]Man(b1-4)GlcNAc(b1-4)GlcNAc
# In short: as §1
# [15] = test system: Gal(b1-4)GlcNAc(b1-3)Gal(b1-4)GlcNAc(b1-3)Gal(b1-4)GlcNAc(b1-2)Man(a1-3)[Gal(b1-4)GlcNAc(b1-3)Gal(b1-4)GlcNAc(b1-3)Gal(b1-4)GlcNAc(b1-2)Man(a1-6)]Man(b1-4)GlcNAc(b1-4)[Fuc(a1-6)]GlcNAc
# In short: as §1
# [16] = test system: Gal(b1-4)GlcNAc(b1-3)Gal(b1-4)GlcNAc(b1-3)Gal(b1-4)GlcNAc(b1-3)Gal(b1-4)GlcNAc(b1-2)Man(a1-3)[Gal(b1-4)GlcNAc(b1-3)Gal(b1-4)GlcNAc(b1-3)Gal(b1-4)GlcNAc(b1-3)Gal(b1-4)GlcNAc(b1-2)Man(a1-6)]Man(b1-4)GlcNAc(b1-4)[Fuc(a1-6)]GlcNAc
# In short: as §1
# [17] = test system: Gal(b1-4)GlcNAc(b1-3)Gal(b1-4)GlcNAc(b1-2)Man(a1-3)[Gal(b1-4)GlcNAc(b1-3)Gal(b1-4)GlcNAc(b1-2)Man(a1-6)]Man(b1-4)GlcNAc(b1-4)GlcNAc
# In short: as §1
# [18] = test system: Gal(b1-4)GlcNAc(b1-3)Gal(b1-4)GlcNAc(b1-2)[Gal(b1-4)GlcNAc(b1-3)Gal(b1-4)GlcNAc(b1-6)]Man(a1-6)[Gal(b1-4)GlcNAc(b1-3)Gal(b1-4)GlcNAc(b1-2)Man(a1-3)]Man(b1-4)GlcNAc(b1-4)GlcNAc
# In short: as §1
# [19] = test system: Gal(b1-4)GlcNAc(b1-3)Gal(b1-4)GlcNAc(b1-3)Gal(b1-4)GlcNAc(b1-3)Gal(b1-4)GlcNAc(b1-2)[Gal(b1-4)GlcNAc(b1-3)Gal(b1-4)GlcNAc(b1-3)Gal(b1-4)GlcNAc(b1-3)Gal(b1-4)GlcNAc(b1-6)]Man(a1-6)[Gal(b1-4)GlcNAc(b1-3)Gal(b1-4)GlcNAc(b1-3)Gal(b1-4)GlcNAc(b1-3)Gal(b1-4)GlcNAc(b1-2)Man(a1-3)]Man(b1-4)GlcNAc(b1-4)[Fuc(a1-6)]GlcNAc
# In short: as §1
substance,measurement,setting,value
"SpGH101 (Streptococcus pneumoniae), Q8DR60",glycan array binding signal (z-score),[1],-0.178
same,glycan array binding signal (z-score),[2],-0.069
"BambL (Burhholderia ambifaria), Q0B4G1",glycan array binding signal (z-score),[3],-0.313
same,glycan array binding signal (z-score),[4],0.351
same,glycan array binding signal (z-score),[5],-0.301
"SiiE (Salmonella typhimurium), A0A0H3NVH0",glycan array binding signal (z-score),[6],2.4
same,glycan array binding signal (z-score),[7],0.213
Epa22,glycan array binding signal (z-score),[4],1.95
"Wza (Escherichia coli), P0A930",glycan array binding signal (z-score),[8],1.02
AgI/II Vhelical-GFP (Streptococcus mutans),glycan array binding signal (z-score),[9],-0.18
same,glycan array binding signal (z-score),[10],-0.078
same,glycan array binding signal (z-score),[11],-0.092
same,glycan array binding signal (z-score),[12],0.214
LcI (Legionella pneumophila),glycan array binding signal (z-score),Gal(b1-4)GlcNAc(b1-2)Man,0.449
same,glycan array binding signal (z-score),[13],0.017
same,glycan array binding signal (z-score),[14],0.132
same,glycan array binding signal (z-score),[15],-0.212
same,glycan array binding signal (z-score),[16],0.132
AgI/IIC123-GFP (Streptococcus mutans),glycan array binding signal (z-score),[13],-0.449
same,glycan array binding signal (z-score),[11],-0.015
same,glycan array binding signal (z-score),[17],3.9
same,glycan array binding signal (z-score),[18],-0.185
Actinohivin (Actinomycete K97),glycan array binding signal (z-score),[12],0.097
same,glycan array binding signal (z-score),[19],-0.012
